Reference: ChEMBL document CHEMBL3988442, “University of Dundee, Small-Polar-MMV Screening Library” (2021)
For some assays here: Measured potencies and affinities stand elsewhere.

Key:
Design in all cases: scale not given: direction of the effect not stated beside the values
[1] = molecular target: Protein translocase subunit SecA (Escherichia coli (strain K12)) (UniProt P10408); assay: Assay to Identify E. coli SecA ATPase Inhibitors; assay type: functional; conditions: 30 µM
[2] = molecular target: T1, Ubiquitin-activating enzyme e1, putative (Leishmania donovani (strain BPK282A1)) (UniProt E9BSI1); assay: Leishmania donovani Ubiquitin Activating Enzyme (LdE1); assay type: functional; conditions: 30 µM
T1 sequence (whole entry): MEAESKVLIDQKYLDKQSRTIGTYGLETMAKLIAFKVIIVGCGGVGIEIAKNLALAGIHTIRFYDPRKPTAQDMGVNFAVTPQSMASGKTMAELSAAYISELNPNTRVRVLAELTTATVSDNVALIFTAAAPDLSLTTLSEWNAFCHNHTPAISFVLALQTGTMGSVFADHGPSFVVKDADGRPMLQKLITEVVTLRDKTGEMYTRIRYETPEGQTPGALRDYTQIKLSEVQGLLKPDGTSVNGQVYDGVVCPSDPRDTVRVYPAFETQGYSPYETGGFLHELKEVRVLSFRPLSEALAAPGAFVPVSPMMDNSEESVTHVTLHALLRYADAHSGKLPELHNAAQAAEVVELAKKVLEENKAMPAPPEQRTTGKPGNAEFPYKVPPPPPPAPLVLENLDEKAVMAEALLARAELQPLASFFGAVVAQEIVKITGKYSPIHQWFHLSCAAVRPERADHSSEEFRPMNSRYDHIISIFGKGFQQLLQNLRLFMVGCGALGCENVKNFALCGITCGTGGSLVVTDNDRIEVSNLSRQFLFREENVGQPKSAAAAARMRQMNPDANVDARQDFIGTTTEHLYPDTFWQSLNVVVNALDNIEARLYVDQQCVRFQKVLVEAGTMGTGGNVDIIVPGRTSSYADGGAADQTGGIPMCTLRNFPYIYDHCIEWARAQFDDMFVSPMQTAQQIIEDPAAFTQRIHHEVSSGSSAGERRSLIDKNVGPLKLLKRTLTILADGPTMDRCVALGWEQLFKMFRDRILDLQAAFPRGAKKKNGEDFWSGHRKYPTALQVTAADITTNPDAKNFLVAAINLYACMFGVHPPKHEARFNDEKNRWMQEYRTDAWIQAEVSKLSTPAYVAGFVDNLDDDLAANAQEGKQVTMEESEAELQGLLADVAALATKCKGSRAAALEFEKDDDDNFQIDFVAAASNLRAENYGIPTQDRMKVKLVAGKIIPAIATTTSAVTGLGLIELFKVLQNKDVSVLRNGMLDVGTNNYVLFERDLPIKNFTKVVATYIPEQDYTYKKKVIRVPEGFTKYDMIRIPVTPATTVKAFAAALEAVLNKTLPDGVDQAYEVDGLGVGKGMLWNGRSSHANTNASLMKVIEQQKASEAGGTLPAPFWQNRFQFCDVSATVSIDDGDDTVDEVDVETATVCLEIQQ

[3] = molecular target: AMP-activated protein kinase, AMPK (Homo sapiens) (UniProt P54646+O43741+P54619+Q9UGJ0+Q9Y478+Q13131+Q9UGI9); assay: AMP-dependent Kinase enzyme assay. An in vitro enzyme assay that detects ADP turnover that is directly proportional to AMPK activity. This uses naive AMPK that is activated during the assay with MK-8722; assay type: functional; conditions: 30 µM
[4] = molecular target: Sialic acid-binding Ig-like lectin 9 (Homo sapiens) (UniProt Q9Y336); assay: Hs-Siglec9 ALPHAscreen SOP 20170721; conditions: 10 µM
Sialic acid-binding Ig-like lectin 9 (Homo sapiens), sequence (Q9Y336 whole entry): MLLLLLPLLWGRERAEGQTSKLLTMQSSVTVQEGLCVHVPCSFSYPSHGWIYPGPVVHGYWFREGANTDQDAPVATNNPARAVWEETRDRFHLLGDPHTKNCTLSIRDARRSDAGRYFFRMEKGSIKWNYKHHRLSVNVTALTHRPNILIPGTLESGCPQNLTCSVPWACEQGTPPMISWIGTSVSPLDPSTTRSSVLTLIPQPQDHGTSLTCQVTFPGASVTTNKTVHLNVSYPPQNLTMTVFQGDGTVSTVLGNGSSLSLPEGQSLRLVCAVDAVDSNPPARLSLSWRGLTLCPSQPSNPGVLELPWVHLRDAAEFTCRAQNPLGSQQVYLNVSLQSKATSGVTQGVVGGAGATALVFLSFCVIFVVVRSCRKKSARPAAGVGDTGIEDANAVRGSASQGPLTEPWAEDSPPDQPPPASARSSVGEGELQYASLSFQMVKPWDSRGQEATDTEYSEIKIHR

Trypanosoma cruzi = assay: Trypanosoma cruzi phosphomannomutase and mannose-1-phosphate guanylyltransferase assay; assay type: functional; conditions: 10 µM
[5] = molecular target: T2, Arginase-2, mitochondrial (Homo sapiens) (UniProt P78540); assay: in vitro enzyme assay to detect the production of urea directly proportional to the activity of Arginase II; assay type: functional; conditions: 33.3 µM; further: in the data most compounds retested in dose-response had high values
T2 sequence (whole entry): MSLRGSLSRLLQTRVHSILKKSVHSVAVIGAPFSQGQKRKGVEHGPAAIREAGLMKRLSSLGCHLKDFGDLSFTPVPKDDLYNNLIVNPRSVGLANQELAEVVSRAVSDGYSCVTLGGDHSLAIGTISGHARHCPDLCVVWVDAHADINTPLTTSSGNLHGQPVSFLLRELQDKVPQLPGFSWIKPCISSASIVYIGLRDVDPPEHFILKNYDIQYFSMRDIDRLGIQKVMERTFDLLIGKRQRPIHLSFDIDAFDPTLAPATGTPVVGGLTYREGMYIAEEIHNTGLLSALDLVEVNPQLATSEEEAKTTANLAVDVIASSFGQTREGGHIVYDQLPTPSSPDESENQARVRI

[6] = molecular target: T3, Proteasome subunit beta (Trypanosoma cruzi) (UniProt O96673); assay: Trypanosoma cruzi proteasome chymotrypsin-like activity (TcProtChymo) assay.; further: in the data most compounds retested in dose-response had high values; assay type: functional; conditions: 9.37 µM
T3 sequence (whole entry): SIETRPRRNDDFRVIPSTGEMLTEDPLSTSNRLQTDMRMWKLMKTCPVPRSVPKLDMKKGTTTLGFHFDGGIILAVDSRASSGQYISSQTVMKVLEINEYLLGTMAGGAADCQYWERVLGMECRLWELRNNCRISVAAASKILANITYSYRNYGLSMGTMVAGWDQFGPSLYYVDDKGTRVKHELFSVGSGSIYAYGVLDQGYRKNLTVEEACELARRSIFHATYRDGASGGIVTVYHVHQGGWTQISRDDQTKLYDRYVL

Homo sapiens = species on record: Homo sapiens; assay: To identify inhibition of the IFN signalling (Jak-Stat) pathway via expression of an eGFP reporter gene under the control of an IFN-stimulated response element (ISRE) containing MxA promoter.; assay type: functional; conditions: 30 µM
[7] = molecular target: T4, Tyrosyl-tRNA synthetase, putative (Trypanosoma cruzi (strain CL Brener)) (UniProt Q4DSP6); assay: Trypanosoma cruzi tyrosyl tRNA synthetase (TcYRS) _High Tyrosine SOP; assay type: functional; conditions: 30 µM; further: in the data most compounds retested in dose-response had high values
T4 sequence (whole entry): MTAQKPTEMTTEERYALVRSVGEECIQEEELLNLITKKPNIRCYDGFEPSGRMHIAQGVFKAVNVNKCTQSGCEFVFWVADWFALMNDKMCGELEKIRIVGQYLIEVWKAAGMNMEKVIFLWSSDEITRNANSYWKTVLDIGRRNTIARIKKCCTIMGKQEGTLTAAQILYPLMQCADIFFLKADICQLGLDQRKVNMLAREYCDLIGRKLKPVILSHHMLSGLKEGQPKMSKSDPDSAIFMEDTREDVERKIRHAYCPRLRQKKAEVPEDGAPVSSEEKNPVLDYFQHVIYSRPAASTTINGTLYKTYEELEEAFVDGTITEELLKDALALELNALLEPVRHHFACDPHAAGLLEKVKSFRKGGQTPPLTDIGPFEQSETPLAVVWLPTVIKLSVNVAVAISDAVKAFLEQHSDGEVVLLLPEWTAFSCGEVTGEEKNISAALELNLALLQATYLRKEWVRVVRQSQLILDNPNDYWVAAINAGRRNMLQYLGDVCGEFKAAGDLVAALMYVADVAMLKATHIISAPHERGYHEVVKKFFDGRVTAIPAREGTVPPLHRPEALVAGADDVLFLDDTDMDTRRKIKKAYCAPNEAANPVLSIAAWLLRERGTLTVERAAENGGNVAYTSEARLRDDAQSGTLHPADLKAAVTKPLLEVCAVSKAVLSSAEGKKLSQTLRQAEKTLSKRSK

[8] = molecular target: T4, Tyrosyl-tRNA synthetase, putative (Trypanosoma cruzi (strain CL Brener)); assay: Trypanosoma cruzi tyrosyl tRNA synthetase (TcYRS) SOP; assay type: functional; conditions: 30 µM
[9] = molecular target: Chromo domain-containing protein 1 (Saccharomyces cerevisiae (strain ATCC 204508 / S288c) (Baker's yeast)) (UniProt P32657); assay: ScCHD-1 Enzyme Inhibition Assay; assay type: functional; conditions: 30 µM; further: in the data most compounds retested in dose-response had high values
Chromo domain-containing protein 1 (Saccharomyces cerevisiae (strain ATCC 204508 / S288c) (Baker's yeast)), sequence (P32657 whole entry, the tested form may be a part): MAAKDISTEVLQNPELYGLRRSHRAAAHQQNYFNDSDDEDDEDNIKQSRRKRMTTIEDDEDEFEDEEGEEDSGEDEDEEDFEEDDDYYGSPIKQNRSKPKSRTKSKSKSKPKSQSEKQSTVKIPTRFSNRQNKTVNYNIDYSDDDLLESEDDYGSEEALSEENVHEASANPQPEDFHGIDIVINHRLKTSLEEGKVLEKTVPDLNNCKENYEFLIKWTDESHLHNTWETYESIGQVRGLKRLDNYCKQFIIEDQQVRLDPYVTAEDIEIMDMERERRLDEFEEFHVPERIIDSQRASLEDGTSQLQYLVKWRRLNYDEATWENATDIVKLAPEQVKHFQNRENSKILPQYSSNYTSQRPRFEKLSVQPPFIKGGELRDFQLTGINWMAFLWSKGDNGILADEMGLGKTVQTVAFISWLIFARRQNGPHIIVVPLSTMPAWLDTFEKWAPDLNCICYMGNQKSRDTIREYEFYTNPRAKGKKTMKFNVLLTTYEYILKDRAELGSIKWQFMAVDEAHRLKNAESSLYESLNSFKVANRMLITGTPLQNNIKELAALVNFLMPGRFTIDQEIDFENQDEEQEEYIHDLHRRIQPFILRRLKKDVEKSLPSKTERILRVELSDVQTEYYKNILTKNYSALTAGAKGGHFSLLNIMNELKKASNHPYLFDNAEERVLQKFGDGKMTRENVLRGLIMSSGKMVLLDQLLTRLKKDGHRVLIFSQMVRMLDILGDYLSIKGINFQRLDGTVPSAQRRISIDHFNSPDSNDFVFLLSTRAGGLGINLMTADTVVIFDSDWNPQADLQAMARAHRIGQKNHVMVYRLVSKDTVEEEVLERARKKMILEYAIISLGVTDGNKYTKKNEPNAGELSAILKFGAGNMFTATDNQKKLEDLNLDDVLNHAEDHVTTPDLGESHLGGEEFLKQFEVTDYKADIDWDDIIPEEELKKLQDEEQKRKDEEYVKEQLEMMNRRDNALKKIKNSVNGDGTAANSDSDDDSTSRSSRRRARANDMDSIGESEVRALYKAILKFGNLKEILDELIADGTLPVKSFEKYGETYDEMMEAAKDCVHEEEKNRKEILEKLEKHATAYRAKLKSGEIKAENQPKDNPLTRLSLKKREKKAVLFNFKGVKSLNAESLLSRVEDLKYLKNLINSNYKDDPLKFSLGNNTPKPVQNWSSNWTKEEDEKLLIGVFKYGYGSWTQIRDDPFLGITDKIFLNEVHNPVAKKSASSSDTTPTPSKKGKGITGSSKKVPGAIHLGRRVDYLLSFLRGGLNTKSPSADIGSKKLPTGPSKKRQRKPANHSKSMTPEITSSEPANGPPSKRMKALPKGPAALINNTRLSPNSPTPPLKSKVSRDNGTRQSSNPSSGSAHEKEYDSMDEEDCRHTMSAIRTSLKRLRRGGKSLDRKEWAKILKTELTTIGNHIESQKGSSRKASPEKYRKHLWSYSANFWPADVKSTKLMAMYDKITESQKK

Protein translocase subunit SecA (Escherichia coli (strain K12)), sequence (P10408 whole entry): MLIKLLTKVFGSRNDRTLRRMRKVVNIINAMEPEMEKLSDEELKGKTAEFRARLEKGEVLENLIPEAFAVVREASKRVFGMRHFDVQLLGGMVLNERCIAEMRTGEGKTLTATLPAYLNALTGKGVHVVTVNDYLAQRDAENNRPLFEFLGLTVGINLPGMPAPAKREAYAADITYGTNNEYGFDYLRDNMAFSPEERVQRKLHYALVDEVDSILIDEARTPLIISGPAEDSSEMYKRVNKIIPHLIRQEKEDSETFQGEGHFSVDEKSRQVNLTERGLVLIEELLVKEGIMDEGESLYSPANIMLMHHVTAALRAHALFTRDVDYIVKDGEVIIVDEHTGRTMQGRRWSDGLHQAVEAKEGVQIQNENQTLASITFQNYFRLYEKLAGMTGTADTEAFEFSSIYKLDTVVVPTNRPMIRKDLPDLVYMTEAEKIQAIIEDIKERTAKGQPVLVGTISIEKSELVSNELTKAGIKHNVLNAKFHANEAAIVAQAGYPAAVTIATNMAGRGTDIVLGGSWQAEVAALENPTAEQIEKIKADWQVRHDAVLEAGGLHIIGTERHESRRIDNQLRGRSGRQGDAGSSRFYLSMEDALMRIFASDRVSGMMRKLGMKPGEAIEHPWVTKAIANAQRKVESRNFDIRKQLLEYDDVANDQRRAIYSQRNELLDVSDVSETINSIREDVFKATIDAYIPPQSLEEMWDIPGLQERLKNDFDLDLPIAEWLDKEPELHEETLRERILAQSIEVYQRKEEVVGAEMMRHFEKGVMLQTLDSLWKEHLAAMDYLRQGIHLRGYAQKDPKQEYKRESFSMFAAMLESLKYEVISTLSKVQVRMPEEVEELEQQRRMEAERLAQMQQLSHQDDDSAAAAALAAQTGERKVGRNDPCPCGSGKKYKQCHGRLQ

Row | SMILES | Percent Effect [1] | Percent Effect [2] | Percent Effect [3] | Percent Effect [4] | Percent Effect (Trypanosoma cruzi) | Percent Effect [5] | Percent Effect [6] | Percent Effect (Homo sapiens) | Percent Effect [7] | Percent Effect [8] | Percent Effect [9]
1 | Cc1nnc(NCc2ccccc2Cl)c(C#N)c1C | -1.72% | -29.7% | -32.4% | -2.89% | 2.51% | 1.29% | 5.39% | 26.5% | 13.9% | 11% | 5.89%
2 | Cc1cnn(CC2CN(CC(=O)Nc3nnc(C)s3)CCO2)c1 (configuration not stated) | -5.89% | 13.2% | 0.773% | 3.55% | 7.71% | -0.766% | 6.01% | -6.29% | 3.43% | 12.2% | -12.5%
3 | CCOc1ncccc1NC(=O)c1cc(C)c(C)s1 | -7.94% | 1.39% | 3.33% | -1.86% | -2.82% | -2.21% | 11.1% | 11.6% | -3.16% | 2.56% | -0.429%
4 | Cc1cnc(N2CC3(CCN(C(=O)c4ccoc4)C3)C2)nc1 | -4.42% | 5.2% | 2.7% | 2.78% | -3.64% | -30.3% | 15% | 1.13% | 0% | 1.24% | -4.73%
5 | Cn1cccc1C1CCCN1C(=O)NCCCn1cccn1 (configuration not stated) | -1.96% | 2.67% | -3.95% | -0.718% | -0.0974% | -2.08% | 6.28% | 8.34% | 4.92% | 8.64% | -1.47%
6 | Cc1ccc(N(CC(=O)c2ccc(Br)cc2)C2=NCCCCC2)cc1 | -1.45% | -55.3% | 5.34% | 3.76% | 5.55% | -11.8% | 11% | 17.9% | 4.25% | -2.6% | -1.8%
7 | Cc1c(C(=O)NCC2CCCO2)nnn1-c1cccc2c1CCN(C)C2 (configuration not stated) | -7.71% | 2.63% | -11.9% | -4.47% | -1.27% | 2.37% | 6.42% | 27.2% | -1.06% | -2.6% | 88%
8 | O=C(c1ccn(-c2cccc(F)c2)n1)N1CCCC(n2cccn2)C1 (configuration not stated) | -4.17% | 2.6% | 4.13% | 0.275% | 5.78% | -1.05% | 13.3% | 2.64% | 0% | 7.06% | -16.1%
9 | CC(C)c1cccc(CSc2nnc(CN3CCCC3=O)o2)n1 | 2.49% | -2.67% | -1.77% | -1.76% | -0.0974% | 5.21% | -0.174% | -2.67% | 1.64% | 1.24% | 0.138%
10 | CCOc1ccccc1-c1noc(CN2CCCC(O)C2)n1 (configuration not stated) | -8.22% | 0% | -0.175% | -2.29% | 7.54% | -1.47% | 1.54% | -2.84% | 0.952% | 7.06% | -13.3%
11 | CC(=O)N1CCC2(CC1)COCCN2CCN(C)C | -1.15% | 5.33% | 0.268% | 4.02% | -4.25% | -26.3% | 3.59% | -11.5% | 2.08% | -25% | -5.07%
12 | COc1ccccc1CNC(=O)N1CCCC(c2nncn2C)C1 (configuration not stated) | -3.81% | 13.2% | -5.69% | 4.78% | 0.654% | 1.08% | 6.85% | 5.9% | 7.39% | 23.5% | -3.47%
13 | CCNC(=O)CCc1c(C)nc2cc(O)nn2c1C | -0.575% | 15.6% | -428% | 4.55% | 5.43% | 4.63% | 16.9% | 23.5% | 2.91% | 12.2% | -8.86%
14 | CCN1CCC(NC(=O)CN2CCc3c(nc(C4CC4)n3C)C2)CC1 | -2.61% | -5.2% | -9.14% | 13.3% | 0.374% | 6.76% | -2.37% | -16.3% | 1.94% | 0% | -7.12%
15 | CN(C)S(=O)(=O)N1C[C@@H](Oc2ccccn2)[C@H]2OCCC[C@H]21 | -3.77% | 10.4% | 5.04% | 3.32% | 0.493% | -3.23% | 8.7% | 24.1% | -4.23% | 8.97% | -11.1%
16 | CCn1ncc2c1CCCC2NCc1cccc2c1OCCO2 (configuration not stated) | -2.98% | -6.33% | 6.39% | -0.488% | -0.718% | 4.09% | 0% | 12.6% | 0% | 2.53% | -17.9%
17 | c1cc(CNCC2OCCc3cn(CC4CCOCC4)nc32)ccn1 (configuration not stated) | -0.867% | -37.8% | 1.52% | -8.34% | 1.86% | 4.78% | 29% | 18.1% | 6.49% | 17.9% | 1.56%
18 | Cc1nc(N2CCCCC2)ncc1C(=O)N1CC(C)(C)[C@@](C)(O)C1 | -4.9% | 0% | -4.56% | 7.93% | -2.05% | 4.22% | -6.09% | 7.42% | 8.6% | 6.17% | -1.76%
19 | NC(=O)c1ccc(CN2CCCC(N3CCCC3)C2)cc1 (configuration not stated) | -3.01% | 18.9% | -3.31% | -0.296% | 2.54% | 5% | 23.8% | -1.33% | 7.92% | 15.8% | -6.1%
20 | CC(CN1CCOCC1)NCC1CCN(c2cnn(C)c(=O)c2)CC1 (configuration not stated) | -4.77% | -1.39% | -4.64% | 1.85% | -1.85% | -0.883% | 4.21% | -10.4% | 0% | -10.3% | 1.95%
21 | Cc1nc(C)c(C(=O)NCCNC(=O)c2ccc(F)cc2F)s1 | -1.94% | 10.8% | -1.06% | 22.4% | 5.85% | -4.25% | 15.8% | 16.4% | 8.91% | 23.2% | -8.6%
22 | CCOC(=O)[C@]12CCCN(Cc3nccs3)C[C@H]1CN(CCN(C)C)C2 | -2.1% | 13% | 1.26% | -3.57% | -0.493% | 7.1% | 16.2% | 8.87% | 2.12% | 8.97% | -10.9%
